# Data taken from the supplement of paper PMC3545927.
# The other results are listed elsewhere or left out. No count for the full screen is at hand.
# Target: furin, P09958
# Assay: furin cleavage Z-score vs untreated control; higher = more cleavage, active = 3.5 or more, inactive = 1 or less, 8 variable residues between constant flanks
# In short: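 Purified furin digested bead-held 8-mer peptide–cDNA fusions at 1:10 enzyme:substrate in 0.01 ml of 50 mM HEPES pH 7.5 with CaCl2 and NaCl for 7.5, 15 or 30 min. The cleavage Z-score compares sequencing counts of released DNA with furin-free reactions on a log scale, with lowess adjustment and median absolute deviation scaling.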
# furin, P09958, sequence (P09958 whole entry): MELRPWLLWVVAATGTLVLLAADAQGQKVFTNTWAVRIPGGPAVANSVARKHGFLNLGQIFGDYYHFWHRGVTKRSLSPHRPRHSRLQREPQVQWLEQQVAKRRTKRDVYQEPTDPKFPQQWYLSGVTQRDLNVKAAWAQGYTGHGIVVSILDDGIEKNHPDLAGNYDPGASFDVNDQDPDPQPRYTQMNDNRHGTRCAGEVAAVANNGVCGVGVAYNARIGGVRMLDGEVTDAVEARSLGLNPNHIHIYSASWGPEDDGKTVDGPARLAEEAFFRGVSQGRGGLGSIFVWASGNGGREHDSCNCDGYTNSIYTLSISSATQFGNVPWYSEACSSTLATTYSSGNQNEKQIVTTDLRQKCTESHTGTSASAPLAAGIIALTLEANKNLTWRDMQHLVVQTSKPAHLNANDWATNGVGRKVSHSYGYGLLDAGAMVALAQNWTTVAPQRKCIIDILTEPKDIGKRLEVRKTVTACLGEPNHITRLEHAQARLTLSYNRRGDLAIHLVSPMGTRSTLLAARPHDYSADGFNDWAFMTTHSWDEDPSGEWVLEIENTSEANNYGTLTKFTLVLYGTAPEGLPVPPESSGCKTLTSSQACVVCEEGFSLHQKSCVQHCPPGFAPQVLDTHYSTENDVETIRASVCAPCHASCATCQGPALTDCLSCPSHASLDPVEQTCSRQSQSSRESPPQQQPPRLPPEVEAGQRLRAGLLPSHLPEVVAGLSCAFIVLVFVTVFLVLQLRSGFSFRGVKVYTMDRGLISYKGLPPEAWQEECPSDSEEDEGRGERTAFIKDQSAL
Sequence,furin cleavage Z-score (7.5 min),furin cleavage Z-score (15 min),furin cleavage Z-score (30 min)
CADAVILLMCAGNASASA [HC596],-0.491 (inactive),1.35,0.744 (inactive)
CAREKRLLYSAGNASASA [FS-3218],-0.25 (inactive),0.302 (inactive),-0.105 (inactive)
CAREKRSEYSAGNASASA [FS-1852],3.09,3.81 (active),3.2
CALLCRHKRKAGNASASA [FS-1359],7.93 (active),9.24 (active),8.25 (active)
CAIEFRHKRKAGNASASA [FS-1535],-1.35 (inactive),1.39,3.89 (active)
CARGPRGKGKAGNASASA [FS-1893],-0.459 (inactive),-0.333 (inactive),-2.1 (inactive)
CATIMAKNEVAGNASASA [HC1439],1.57,1.43,0.513 (inactive)
CAMGGNITRVAGNASASA [HC1279],-0.69 (inactive),2.32,0.434 (inactive)
CAYGGRNRRVAGNASASA [FS-151],2,3.67 (active),4.5 (active)
CAEVVASTWVAGNASASA [HC121],1.23,1.63,-0.233 (inactive)
CAKFHRNRRVAGNASASA [FS-38],1.89,4.04 (active),2.3
CAVPCVREGNAGNASASA [HC274],-0.737 (inactive),-0.519 (inactive),-1.84 (inactive)
CARLPRATGNAGNASASA [FS-2571],5 (active),5.67 (active),4.58 (active)
CAWREVPCHRAGNASASA [HC2428],0.368 (inactive),0.114 (inactive),0.301 (inactive)
CARLARTCGRAGNASASA [FS-2985],-1.25 (inactive),0.197 (inactive),-0.432 (inactive)
CAGVNYATGNAGNASASA [HC241],1.48,0.396 (inactive),-0.36 (inactive)
CARLPRDCTRAGNASASA [FS-1742],5.34 (active),4.96 (active),5.25 (active)
CARLRRMNGNAGNASASA [FS-2994],-0.28 (inactive),-1.18 (inactive),-0.557 (inactive)
CAVVCCCMSYAGNASASA [HC114],-0.592 (inactive),-1.78 (inactive),-0.879 (inactive)
CAENLPYLVAAGNASASA [HC951],0.645 (inactive),-0.626 (inactive),-0.719 (inactive)
CARKRRHHKEAGNASASA [FS-2699],2.57,3.84 (active),4.3 (active)

Sequence,furin cleavage Z-score (7.5 min),furin cleavage Z-score (15 min),furin cleavage Z-score (30 min)
CARKRRMQEEAGNASASA [FS-2349],1.31,4.08 (active),2.78
CARKNRSRIPAGNASASA [FS-1732],0.169 (inactive),-0.807 (inactive),1.17
CARKRRAAIPAGNASASA [FS-2970],8.75 (active),10.1 (active),9.65 (active)
CARKRRGYSEAGNASASA [FS-2566],2.94,5.38 (active),4.72 (active)
CARKRKKKEEAGNASASA [FS-2697],0.247 (inactive),-0.542 (inactive),0.0983 (inactive)
CAITTGSPITAGNASASA [HC803],-2.76 (inactive),0.166 (inactive),-2.04 (inactive)
CAHGVRVLEDAGNASASA [HC237],-1.85 (inactive),0.0719 (inactive),-1.67 (inactive)
CATLPCSGSWAGNASASA [HC1845],-0.596 (inactive),-0.261 (inactive),-1.28 (inactive)
CAAFASRGNHAGNASASA [HC1121],-0.112 (inactive),-1.64 (inactive),-2.06 (inactive)
CARKRRHAKPAGNASASA [FS-1906],10.5 (active),11.1 (active),8.48 (active)
CARGNHVSPTAGNASASA [HC1123],1.1,1.54,0.545 (inactive)
CAEVPCHRPKAGNASASA [HC2414],-1.63 (inactive),0.536 (inactive),-0.415 (inactive)
CAVVCCSMQYAGNASASA [HC2082],1.92,0.703 (inactive),0.648 (inactive)
CAGGAYDIIIAGNASASA [HC814],-2.09 (inactive),-0.697 (inactive),-1.96 (inactive)
CAHHQRRRRAAGNASASA [FS-907],7.96 (active),6.66 (active),6.29 (active)
CAPAPPRRRAAGNASASA [FS-1041],-0.128 (inactive),0.595 (inactive),-0.381 (inactive)
CAGERRRRRAAGNASASA [FS-996],8.97 (active),8.15 (active),6.93 (active)
CAGAQRRRRAAGNASASA [FS-1524],6.18 (active),4.18 (active),4.18 (active)
CAGAGAGAGAAGNASASA [NE4],-0.934 (inactive),-0.739 (inactive),-0.847 (inactive)
CAGERGFFYTAGNASASA [EK5],-1.92 (inactive),-1.21 (inactive),-0.932 (inactive)
CAQEMEECSQAGNASASA [HC1802],-0.772 (inactive),0.513 (inactive),-1.67 (inactive)
